Measurements as given in PubChem BioAssay AID1117361 (Southern Research Institute, 2015).
Screen size: about 3,600 compounds; about 900 (25%) were called active. The list is a sample of the results. Entries with a potency or affinity are not part of this list. Unmarked numbers belong to inactive results. No rule for the calls is given here.

The compounds below were run against Protein Tat (Human immunodeficiency virus type 1 group M subtype B (isolate HXB2)) (UniProt P04608) (assay: HIV-1 Tat–TAR interaction blockers – biochemical, fluorescence polarization, FAM-labeled TAR RNA, counter-screen for Vif-APOBEC3G degradation inhibitor project, dose response (AID 1117361)). Conditions: Tat-TAR RNA binding; series mostly up to 100 µM; inhibition: at the top concentration.

SMILES	outcome	inhibition [%]
Clc1ccccc1Nc1c2c(nc3ncnn13)CCC2	inactive	
CC(=O)NCc1c(Cl)cccc1-n1cccc1	inactive	
CCCS(=O)(=O)NCc1cn2c(C)csc2n1		14.9
CN(C(=O)COc1ncnc2sccc12)c1ccccc1		4.95
COc1ccccc1NS(=O)(=O)c1cccs1		3.01
CCCCNc1nc2ccccc2nc1NS(=O)(=O)c1cccs1		13.5
Cc1cc(/C=C2\SC(=S)NC2=O)c(C)n1-c1ccccc1	inactive	
Cc1cc(/C=C2\SC(=S)NC2=O)c(C)n1-c1ccc(O)cc1	inactive	
CCc1ccc(-n2c(SCc3c(C)noc3C)nnc2-c2ccncc2)cc1		1.36
CCn1c(C(=O)N2CCc3ccccc3C2)cc2sccc21		8.11
Cc1noc(C)c1C(=O)N1CCc2ccccc2C1		6.82
CCC(C)(C)C1CCc2c(sc(NC(=O)c3ccoc3C)c2C(N)=O)C1 (stereo unspecified)		8.78
COc1cc(NC(=O)c2nnn(Cc3ccc(SC)cc3)c2N)cc(OC)c1		2.7
Cc1ccc(SCC(=O)c2sc(-c3ccccc3)nc2C)cc1	inactive [at 50 µM]	
COC(=O)c1ccc(Cl)c(NC(=O)CN(c2ccc3c(c2)OCO3)S(C)(=O)=O)c1		2.05
CS(=O)(=O)N(CC(=O)Nc1ccc2c(c1)OCO2)Cc1ccccc1		6.14
O=C(NCc1ccc(F)cc1)c1c(O)c2cccc3c2n(c1=O)CCC3	inactive	
Cc1ccc(C(=O)Nc2nc3ccccc3n2CCN2CCCC2)cc1		2.7
CCN1C(=O)c2c(C)nc3ccccc3c2C1=O		13.7

SMILES	outcome	inhibition [%]
COCCCN1C(=O)N(c2ccc(F)cc2)C(=O)C1CC(=O)Nc1ccc(OC)cc1 (stereo unspecified)		5.01
NC(=S)N/N=C/c1ccc(-c2cccc([N+](=O)[O-])c2)o1		0.68
Cc1cc(C)c([N+](=O)[O-])cc1-c1ccc(/C=N/NC(=O)c2nonc2N)o1		6.08
O=C(NNC(=O)c1ccccc1O)c1ccc(-c2ccc([N+](=O)[O-])cc2)o1		5.68
N=C(c1cccc([N+](=O)[O-])c1)N1CCCCCC1	inactive	
Cc1ccc(C(=O)OCc2cn3ccccc3n2)cc1		15.5
COc1cccc(NC(=O)N2CCN(c3nnnn3-c3ccccc3)CC2)c1		9.9
Cc1ccc(-n2nc(C)c3c(C)c(CCC(=O)O)c(C)nc32)cc1	inactive	
Cc1cc(=O)nc2c3ccccc3n(C(C)C(=O)NCCC(C)C)n12 (stereo unspecified)	inactive	
O=C(COc1ccc(S(=O)(=O)N2CCCC2)cc1)NCCC1=CCCCC1		22.5
CCN(CC)CCCNC(=O)c1cn(CCOC)c(=O)c2c1c1ccccc1n2C		0.68
Cc1cc(C)cc(-n2nnc(C(=O)NCc3ccco3)c2N)c1		8.87
COc1ccc(-n2nc(C(=O)NCc3ccco3)c3ccccc3c2=O)cc1	inactive	
CC1(C)CC2(CC(c3ccccc3F)c3ccc(O)c(O)c3O2)NC(=S)N1 (stereo unspecified)		4.95
CCc1cc2c(CN3CCN(CC)CC3)cc(=O)oc2cc1O		14.2
CCN1CCN(Cc2cc(=O)oc3ccc(C)cc23)CC1		8.25
C=C(Cl)COc1ccc2c(CCC)cc(=O)oc2c1		4.09
CCc1ccc2c(CN3CCC(C(=O)OC)CC3)cc(=O)oc2c1	inactive	
COc1ccc(S(=O)(=O)N2CCOC2CNC(=O)C(=O)NCc2ccccn2)cc1 (stereo unspecified)	inactive	

SMILES	outcome	inhibition [%]
CC(C)C(C(=O)OCC(=O)c1ccc2c(c1)NC(=O)CO2)N1C(=O)c2ccccc2C1=O (stereo unspecified)	inactive	
COCCNC(C)C(=O)C12CC3CC(CC(C3)C1)C2 (stereo unspecified)		1.35
Oc1ccc(/C=N/N2CCCCC2)c(O)c1O	inactive	
O=C(c1cc2ccccc2o1)N1CC=C(c2ccccc2)CC1		10.7
O=C(CCC(=O)NNc1nc2ccccc2c2nc(-c3ccccc3)nn12)NCCCN1CCOCC1		0.82
Cc1ccc2nsnc2c1S(=O)(=O)N(CCO)Cc1cc2cc3c(cc2[nH]c1=O)OCCO3		2.05
CCn1c(SCC(=O)NCC(=O)Nc2ccc(F)cc2)nnc1-c1ccncc1		2.73
CCn1c(=O)cc(SCC(=O)NCc2ccc(C)o2)c2ccccc21		8.19
Cc1cccc(OCc2nc3ccccc3c(=O)n2N)c1	inactive	
CC(=O)c1ccc(NC(=O)C(C)OC(=O)C(C)Oc2cccc(C)c2)cc1 (stereo unspecified)	inactive	
CCCn1nc(C(=O)Nc2cc(C(=O)OC)ccc2C)c2ccccc2c1=O		4.05
Cc1ccc([N+](=O)[O-])cc1NC(=O)CCSc1ccc(Cl)cc1		0.68
CCCCN1C2=C(C(=O)CC(C)(C)C2)C(c2ccccc2)C2=C1c1ccccc1C2=O (stereo unspecified)		6.14
CC1=C/C(=N\OS(=O)(=O)c2ccccc2)C=CC1=O	inactive	
Cc1cc(C)cc(N(C(C)C(=O)Nc2c(C)n(C)n(-c3ccccc3)c2=O)S(C)(=O)=O)c1 (stereo unspecified)		5.46
Cc1c(NC(=O)c2cc(-c3cccs3)on2)c(=O)n(-c2ccccc2)n1C		10.2
COC(=O)Cc1csc(Nc2c(C)n(C)n(-c3ccccc3)c2=O)n1		1.67
Cc1cc(C(=O)Nc2ccc(S(=O)(=O)Nc3onc(C)c3C)cc2)cs1		5.46
